# Tests used:
# Assay in all cases: DAPPL (digital affinity profiling via proximity ligation, sequencing); 10 mM Tris-HCl pH 7.5, 50 mM NaCl, 1 mM DTT, 4% glycerol, room temperature, 30 min; GST-TFs on glutathione beads, 16-mer random dsDNA library, 0.1% formaldehyde crosslink after washing; high values mean tight binding
# FEV = target: T1, FEV (Homo sapiens, UniProt Q99581 1-238); conditions: protein: recombinant; tags: N-terminal GST; dsDNA, one strand shown
# T1 sequence: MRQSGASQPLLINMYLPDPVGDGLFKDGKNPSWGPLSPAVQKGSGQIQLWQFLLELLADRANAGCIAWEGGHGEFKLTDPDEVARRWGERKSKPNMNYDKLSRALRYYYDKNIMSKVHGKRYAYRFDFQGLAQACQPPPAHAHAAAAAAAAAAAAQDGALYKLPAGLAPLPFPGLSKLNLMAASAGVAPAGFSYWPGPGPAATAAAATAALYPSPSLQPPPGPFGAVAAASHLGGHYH
# Procedure, shortened: (§1)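 Each value of binding signal is a hexamer's read frequency for a factor divided by the same hexamer's frequency in the tag-only sample. Barcoded, bead-captured GST fusions of human transcription factors made in yeast were pooled with that sample and incubated with 200 nmole of a random double-stranded 16-mer DNA library in Tris/NaCl/DTT/glycerol buffer at room temperature for 30 min. Washing, 0.1% formaldehyde crosslinking, proximity ligation, PCR and Illumina NextSeq500 sequencing followed.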
# ETV5 = ETV5 (Homo sapiens, UniProt P41161 1-510); conditions: protein: recombinant; tags: N-terminal GST; dsDNA, one strand shown
# Procedure, shortened: as §1
# HSF1 = HSF1 (Homo sapiens, UniProt Q00613 1-529); conditions: protein: recombinant; tags: N-terminal GST; chain copies: 3; dsDNA, one strand shown
# Procedure, shortened: as §1
# SPIC = target: T2, SPIC (Homo sapiens, UniProt Q8N5J4 1-248); conditions: protein: recombinant; tags: N-terminal GST; dsDNA, one strand shown
# T2 sequence: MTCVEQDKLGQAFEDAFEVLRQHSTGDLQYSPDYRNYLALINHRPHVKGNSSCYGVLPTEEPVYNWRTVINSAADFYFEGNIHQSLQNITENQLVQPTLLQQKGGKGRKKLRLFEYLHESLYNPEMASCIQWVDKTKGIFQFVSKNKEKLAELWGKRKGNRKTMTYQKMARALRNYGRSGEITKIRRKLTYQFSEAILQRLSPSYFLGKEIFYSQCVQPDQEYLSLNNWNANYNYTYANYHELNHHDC
# Procedure, shortened: as §1
# ELF4 = ELF4 (Homo sapiens, UniProt Q99607 1-663); conditions: protein: recombinant; tags: N-terminal GST; dsDNA, one strand shown
# Procedure, shortened: as §1
# ELK4 = target: T3, ELK4 (Homo sapiens, UniProt P28324-2 1-405); conditions: protein: recombinant; tags: N-terminal GST; dsDNA, one strand shown
# T3 sequence: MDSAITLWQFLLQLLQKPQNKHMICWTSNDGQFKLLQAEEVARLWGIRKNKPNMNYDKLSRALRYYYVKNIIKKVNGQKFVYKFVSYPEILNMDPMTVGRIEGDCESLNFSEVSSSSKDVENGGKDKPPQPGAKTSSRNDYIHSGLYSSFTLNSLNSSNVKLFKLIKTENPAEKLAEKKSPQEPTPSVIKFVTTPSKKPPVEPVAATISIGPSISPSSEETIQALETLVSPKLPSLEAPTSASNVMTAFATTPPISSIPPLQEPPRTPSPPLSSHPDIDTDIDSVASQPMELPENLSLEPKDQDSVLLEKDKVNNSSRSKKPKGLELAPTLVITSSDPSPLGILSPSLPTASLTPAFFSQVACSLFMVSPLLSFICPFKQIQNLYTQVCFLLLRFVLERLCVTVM
# Procedure, shortened: as §1
# ETV2 = target: T4, ETV2 (Homo sapiens, UniProt O00321 1-342); conditions: protein: recombinant; tags: N-terminal GST; dsDNA, one strand shown
# T4 sequence: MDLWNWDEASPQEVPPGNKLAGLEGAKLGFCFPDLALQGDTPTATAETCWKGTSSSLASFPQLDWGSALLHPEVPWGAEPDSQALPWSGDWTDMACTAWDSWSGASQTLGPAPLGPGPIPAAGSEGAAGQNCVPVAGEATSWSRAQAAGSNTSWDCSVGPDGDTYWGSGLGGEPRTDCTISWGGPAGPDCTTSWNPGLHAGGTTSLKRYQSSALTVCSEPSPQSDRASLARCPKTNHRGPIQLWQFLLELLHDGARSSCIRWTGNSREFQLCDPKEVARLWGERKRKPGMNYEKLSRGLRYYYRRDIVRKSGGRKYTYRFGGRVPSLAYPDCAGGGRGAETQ
# Procedure, shortened: as §1
# ELF3 = target: T5, ELF3 (Homo sapiens, UniProt P78545 1-371); conditions: protein: recombinant; tags: N-terminal GST; dsDNA, one strand shown
# T5 sequence: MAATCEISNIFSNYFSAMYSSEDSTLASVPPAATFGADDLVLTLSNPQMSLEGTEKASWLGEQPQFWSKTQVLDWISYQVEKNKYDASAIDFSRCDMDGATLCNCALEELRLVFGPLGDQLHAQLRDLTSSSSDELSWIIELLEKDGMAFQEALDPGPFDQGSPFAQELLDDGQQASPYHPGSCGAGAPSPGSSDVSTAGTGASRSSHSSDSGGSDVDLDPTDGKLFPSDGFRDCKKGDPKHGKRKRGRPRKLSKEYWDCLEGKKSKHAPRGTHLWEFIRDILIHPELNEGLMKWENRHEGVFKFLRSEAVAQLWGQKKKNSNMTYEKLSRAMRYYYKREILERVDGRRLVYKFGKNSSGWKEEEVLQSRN
# Procedure, shortened: as §1
# CRX = CRX (Homo sapiens, UniProt O43186 1-299); conditions: protein: recombinant; tags: N-terminal GST; dsDNA, one strand shown
# Procedure, shortened: as §1
# ETV1 = ETV1 (Homo sapiens, UniProt P50549 1-477); conditions: protein: recombinant; tags: N-terminal GST; dsDNA, one strand shown
# Procedure, shortened: as §1
# ERF = target: T6, ERF (Homo sapiens, UniProt P50548 1-548); conditions: protein: recombinant; tags: N-terminal GST; dsDNA, one strand shown
# T6 sequence: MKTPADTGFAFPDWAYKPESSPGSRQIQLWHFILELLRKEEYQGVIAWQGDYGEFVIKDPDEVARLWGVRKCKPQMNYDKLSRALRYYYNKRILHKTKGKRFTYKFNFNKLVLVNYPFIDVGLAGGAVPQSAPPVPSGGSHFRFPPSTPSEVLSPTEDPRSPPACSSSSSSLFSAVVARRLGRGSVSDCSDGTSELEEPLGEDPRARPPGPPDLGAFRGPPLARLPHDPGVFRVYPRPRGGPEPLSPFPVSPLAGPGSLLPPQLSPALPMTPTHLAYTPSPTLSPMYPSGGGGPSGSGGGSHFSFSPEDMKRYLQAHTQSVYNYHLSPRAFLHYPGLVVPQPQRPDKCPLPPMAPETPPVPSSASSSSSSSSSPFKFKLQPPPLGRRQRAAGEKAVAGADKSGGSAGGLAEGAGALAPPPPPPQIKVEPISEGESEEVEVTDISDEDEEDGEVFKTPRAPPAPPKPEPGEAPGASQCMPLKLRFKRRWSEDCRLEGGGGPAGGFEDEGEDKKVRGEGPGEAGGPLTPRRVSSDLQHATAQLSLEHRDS
# Procedure, shortened: as §1
# ETV3L = target: T7, ETV3L (Homo sapiens, UniProt Q6ZN32 1-361); conditions: protein: recombinant; tags: N-terminal GST; dsDNA, one strand shown
# T7 sequence: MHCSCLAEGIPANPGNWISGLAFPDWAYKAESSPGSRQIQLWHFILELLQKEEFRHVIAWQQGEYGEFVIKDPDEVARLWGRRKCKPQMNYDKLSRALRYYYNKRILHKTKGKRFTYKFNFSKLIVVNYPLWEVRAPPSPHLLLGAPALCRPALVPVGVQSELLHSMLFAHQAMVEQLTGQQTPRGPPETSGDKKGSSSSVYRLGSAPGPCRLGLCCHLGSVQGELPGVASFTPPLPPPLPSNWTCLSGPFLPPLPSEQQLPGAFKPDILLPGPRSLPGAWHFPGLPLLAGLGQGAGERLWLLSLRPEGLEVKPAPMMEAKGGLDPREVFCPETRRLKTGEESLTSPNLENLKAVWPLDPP
# Procedure, shortened: as §1
# ETS2 = target: T8, ETS2 (Homo sapiens, UniProt P15036 1-469); conditions: protein: recombinant; tags: N-terminal GST; dsDNA, one strand shown
# T8 sequence: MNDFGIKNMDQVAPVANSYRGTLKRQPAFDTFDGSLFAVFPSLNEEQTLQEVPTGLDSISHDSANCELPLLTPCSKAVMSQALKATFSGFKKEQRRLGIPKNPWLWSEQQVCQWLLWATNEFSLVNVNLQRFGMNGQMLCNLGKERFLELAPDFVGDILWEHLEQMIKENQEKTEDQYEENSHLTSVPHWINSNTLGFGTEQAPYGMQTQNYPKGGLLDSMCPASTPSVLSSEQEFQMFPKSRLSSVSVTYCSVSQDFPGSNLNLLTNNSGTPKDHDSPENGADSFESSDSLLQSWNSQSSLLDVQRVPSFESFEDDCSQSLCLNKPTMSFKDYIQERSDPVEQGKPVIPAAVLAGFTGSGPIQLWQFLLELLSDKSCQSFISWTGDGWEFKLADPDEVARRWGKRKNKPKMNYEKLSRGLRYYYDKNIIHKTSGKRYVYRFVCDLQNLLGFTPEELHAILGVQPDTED
# Procedure, shortened: as §1
# SPDEF = target: T9, SPDEF (Homo sapiens, UniProt O95238 1-335); conditions: protein: recombinant; tags: N-terminal GST; dsDNA, one strand shown
# T9 sequence: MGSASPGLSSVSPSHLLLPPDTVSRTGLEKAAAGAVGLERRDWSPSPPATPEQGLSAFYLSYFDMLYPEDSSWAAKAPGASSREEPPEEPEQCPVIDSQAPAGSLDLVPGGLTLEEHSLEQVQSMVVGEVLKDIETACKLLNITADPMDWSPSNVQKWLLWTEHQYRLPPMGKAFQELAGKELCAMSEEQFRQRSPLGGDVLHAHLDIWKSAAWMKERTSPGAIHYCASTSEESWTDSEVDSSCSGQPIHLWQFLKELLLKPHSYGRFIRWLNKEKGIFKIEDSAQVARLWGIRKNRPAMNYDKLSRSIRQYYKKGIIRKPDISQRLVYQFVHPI
# Procedure, shortened: as §1
# ETV7 = target: T10, ETV7 (Homo sapiens, UniProt Q9Y603 1-341); conditions: protein: recombinant; tags: N-terminal GST; dsDNA, one strand shown
# T10 sequence: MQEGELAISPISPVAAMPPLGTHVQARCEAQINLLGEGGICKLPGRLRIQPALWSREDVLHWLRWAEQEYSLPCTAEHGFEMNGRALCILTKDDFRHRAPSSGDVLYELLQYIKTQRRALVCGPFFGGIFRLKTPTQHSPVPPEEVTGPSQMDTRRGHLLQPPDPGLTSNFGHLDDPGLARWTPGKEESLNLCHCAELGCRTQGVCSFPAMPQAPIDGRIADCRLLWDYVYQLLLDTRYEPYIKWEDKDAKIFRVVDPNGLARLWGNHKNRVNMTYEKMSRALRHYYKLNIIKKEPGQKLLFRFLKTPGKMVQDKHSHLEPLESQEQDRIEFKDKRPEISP
# Procedure, shortened: as §1
# ELF5 = target: T11, ELF5 (Homo sapiens, UniProt Q9UKW6-2 1-255); conditions: protein: recombinant; tags: N-terminal GST; dsDNA, one strand shown
# T11 sequence: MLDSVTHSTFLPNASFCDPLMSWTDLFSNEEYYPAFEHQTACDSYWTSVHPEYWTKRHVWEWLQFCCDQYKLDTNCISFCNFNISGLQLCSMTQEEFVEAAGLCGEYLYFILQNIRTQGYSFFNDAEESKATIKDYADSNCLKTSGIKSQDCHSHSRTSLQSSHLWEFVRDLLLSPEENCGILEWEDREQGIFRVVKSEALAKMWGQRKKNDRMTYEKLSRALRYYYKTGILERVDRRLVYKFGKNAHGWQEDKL
# Procedure, shortened: as §1
# ETV3 = target: T12, ETV3 (Homo sapiens, UniProt P41162-2 1-143); conditions: protein: recombinant; tags: N-terminal GST; dsDNA, one strand shown
# T12 sequence: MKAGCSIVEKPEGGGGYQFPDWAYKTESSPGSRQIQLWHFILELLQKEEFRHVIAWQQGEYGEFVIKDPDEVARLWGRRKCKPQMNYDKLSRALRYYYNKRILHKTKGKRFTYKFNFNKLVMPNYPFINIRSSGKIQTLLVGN
# Procedure, shortened: as §1
# ETV6 = ETV6 (Homo sapiens, UniProt P41212 1-452); conditions: protein: recombinant; tags: N-terminal GST; dsDNA, one strand shown
# Procedure, shortened: as §1
# ETV1, sequence (P50549 whole entry): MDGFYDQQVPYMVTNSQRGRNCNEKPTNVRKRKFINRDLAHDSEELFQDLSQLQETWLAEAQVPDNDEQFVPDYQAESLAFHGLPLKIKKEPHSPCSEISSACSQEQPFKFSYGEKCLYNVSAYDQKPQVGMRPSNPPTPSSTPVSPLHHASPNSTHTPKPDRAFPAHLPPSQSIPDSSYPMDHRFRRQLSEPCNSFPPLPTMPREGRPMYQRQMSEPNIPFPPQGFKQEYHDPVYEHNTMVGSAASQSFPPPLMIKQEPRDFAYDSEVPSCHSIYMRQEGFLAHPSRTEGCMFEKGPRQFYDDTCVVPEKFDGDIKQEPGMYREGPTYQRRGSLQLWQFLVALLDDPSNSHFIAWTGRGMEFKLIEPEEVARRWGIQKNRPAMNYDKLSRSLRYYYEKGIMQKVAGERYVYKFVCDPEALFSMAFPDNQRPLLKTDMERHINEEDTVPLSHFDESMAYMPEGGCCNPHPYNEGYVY
# HSF1, sequence (Q00613 whole entry): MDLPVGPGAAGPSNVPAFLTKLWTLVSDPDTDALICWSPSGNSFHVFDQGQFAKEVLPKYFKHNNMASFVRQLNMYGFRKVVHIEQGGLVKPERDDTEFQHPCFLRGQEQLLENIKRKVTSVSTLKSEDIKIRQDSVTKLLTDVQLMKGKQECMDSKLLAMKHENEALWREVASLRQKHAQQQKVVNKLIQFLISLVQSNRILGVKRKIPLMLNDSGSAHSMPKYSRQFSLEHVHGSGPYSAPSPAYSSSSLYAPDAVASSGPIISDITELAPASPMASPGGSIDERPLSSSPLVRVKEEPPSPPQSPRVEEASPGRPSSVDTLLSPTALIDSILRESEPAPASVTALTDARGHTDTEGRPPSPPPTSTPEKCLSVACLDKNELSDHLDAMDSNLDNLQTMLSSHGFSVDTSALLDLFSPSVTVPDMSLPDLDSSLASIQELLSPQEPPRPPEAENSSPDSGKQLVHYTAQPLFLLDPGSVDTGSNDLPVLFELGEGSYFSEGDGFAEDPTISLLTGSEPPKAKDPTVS
# ELF4, sequence (Q99607 whole entry): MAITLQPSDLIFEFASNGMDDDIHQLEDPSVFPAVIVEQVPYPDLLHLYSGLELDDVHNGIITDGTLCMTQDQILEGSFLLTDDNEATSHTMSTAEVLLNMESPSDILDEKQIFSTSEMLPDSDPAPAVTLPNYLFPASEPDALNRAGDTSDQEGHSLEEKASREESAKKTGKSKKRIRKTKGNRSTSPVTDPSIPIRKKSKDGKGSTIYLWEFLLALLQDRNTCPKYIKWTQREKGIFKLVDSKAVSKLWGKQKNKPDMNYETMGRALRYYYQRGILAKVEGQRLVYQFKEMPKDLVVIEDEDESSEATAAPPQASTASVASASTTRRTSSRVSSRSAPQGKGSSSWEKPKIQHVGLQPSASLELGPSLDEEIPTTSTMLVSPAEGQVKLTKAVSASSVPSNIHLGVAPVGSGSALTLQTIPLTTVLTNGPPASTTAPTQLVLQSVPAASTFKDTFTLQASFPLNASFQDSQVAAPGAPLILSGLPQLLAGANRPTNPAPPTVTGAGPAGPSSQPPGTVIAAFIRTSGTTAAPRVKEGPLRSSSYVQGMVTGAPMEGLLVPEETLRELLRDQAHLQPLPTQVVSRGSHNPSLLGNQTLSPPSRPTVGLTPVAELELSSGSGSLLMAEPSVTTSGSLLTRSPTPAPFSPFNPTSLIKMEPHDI
# ETV5, sequence (P41161 whole entry): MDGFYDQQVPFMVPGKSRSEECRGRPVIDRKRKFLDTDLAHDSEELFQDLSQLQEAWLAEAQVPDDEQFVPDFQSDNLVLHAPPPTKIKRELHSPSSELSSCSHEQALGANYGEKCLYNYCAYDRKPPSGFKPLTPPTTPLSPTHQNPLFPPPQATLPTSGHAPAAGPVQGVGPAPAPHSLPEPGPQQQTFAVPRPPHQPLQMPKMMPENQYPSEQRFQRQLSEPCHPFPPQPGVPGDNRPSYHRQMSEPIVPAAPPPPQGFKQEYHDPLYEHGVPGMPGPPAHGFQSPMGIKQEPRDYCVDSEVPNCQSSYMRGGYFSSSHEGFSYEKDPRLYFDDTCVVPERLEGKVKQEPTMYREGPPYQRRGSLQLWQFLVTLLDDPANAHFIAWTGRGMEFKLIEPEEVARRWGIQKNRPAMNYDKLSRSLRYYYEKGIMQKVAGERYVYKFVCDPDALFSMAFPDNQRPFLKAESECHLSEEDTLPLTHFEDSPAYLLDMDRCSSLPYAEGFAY
# CRX, sequence (O43186 whole entry): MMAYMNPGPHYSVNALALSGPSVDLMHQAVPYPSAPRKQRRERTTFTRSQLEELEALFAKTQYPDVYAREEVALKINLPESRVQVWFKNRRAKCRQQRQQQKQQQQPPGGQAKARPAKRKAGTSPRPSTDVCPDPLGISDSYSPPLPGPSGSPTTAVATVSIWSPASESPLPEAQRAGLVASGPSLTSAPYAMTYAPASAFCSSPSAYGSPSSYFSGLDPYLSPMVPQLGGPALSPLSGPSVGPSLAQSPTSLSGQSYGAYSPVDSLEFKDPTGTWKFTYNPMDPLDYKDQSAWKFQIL
# ETV6, sequence (P41212 whole entry): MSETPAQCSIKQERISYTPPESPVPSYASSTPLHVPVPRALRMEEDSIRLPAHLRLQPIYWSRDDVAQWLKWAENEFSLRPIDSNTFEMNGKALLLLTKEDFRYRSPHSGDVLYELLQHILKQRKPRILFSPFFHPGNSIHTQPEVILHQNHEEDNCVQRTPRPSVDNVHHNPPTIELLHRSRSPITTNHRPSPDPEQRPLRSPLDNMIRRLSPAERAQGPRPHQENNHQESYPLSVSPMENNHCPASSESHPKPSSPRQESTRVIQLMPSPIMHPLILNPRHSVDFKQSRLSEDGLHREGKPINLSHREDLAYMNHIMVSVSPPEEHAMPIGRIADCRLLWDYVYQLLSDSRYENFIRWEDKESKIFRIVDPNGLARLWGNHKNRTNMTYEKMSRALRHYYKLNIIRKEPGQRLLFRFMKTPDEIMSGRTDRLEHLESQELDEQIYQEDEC
sequence,measurement,setting,value
ACTGAT,binding signal,FEV,"1.19 fold enrichment (6-mer frequency, TF over GST control)"
same,binding signal,ETV5,"1.21 fold enrichment (6-mer frequency, TF over GST control)"
same,binding signal,HSF1,"1.22 fold enrichment (6-mer frequency, TF over GST control)"
same,binding signal,SPIC,"1.51 fold enrichment (6-mer frequency, TF over GST control)"
same,binding signal,ELF4,"1.23 fold enrichment (6-mer frequency, TF over GST control)"
same,binding signal,ELK4,"1.34 fold enrichment (6-mer frequency, TF over GST control)"
same,binding signal,ETV2,"1.19 fold enrichment (6-mer frequency, TF over GST control)"
same,binding signal,ELF3,"1.21 fold enrichment (6-mer frequency, TF over GST control)"
same,binding signal,CRX,"1.38 fold enrichment (6-mer frequency, TF over GST control)"
same,binding signal,ETV1,"1.32 fold enrichment (6-mer frequency, TF over GST control)"
same,binding signal,ERF,"1.26 fold enrichment (6-mer frequency, TF over GST control)"
same,binding signal,ETV3L,"1.25 fold enrichment (6-mer frequency, TF over GST control)"
same,binding signal,ETS2,"1.28 fold enrichment (6-mer frequency, TF over GST control)"
same,binding signal,SPDEF,"1.1 fold enrichment (6-mer frequency, TF over GST control)"
same,binding signal,ETV7,"1.13 fold enrichment (6-mer frequency, TF over GST control)"
same,binding signal,ELF5,"1.22 fold enrichment (6-mer frequency, TF over GST control)"
same,binding signal,ETV3,"1.25 fold enrichment (6-mer frequency, TF over GST control)"
same,binding signal,ETV6,"1.2 fold enrichment (6-mer frequency, TF over GST control)"

# Source: article PMC7862700, “An all-to-all approach to the identification of sequence-specific readers for epigenetic DNA modifications on cytosine”
